Results taken from PubChem BioAssay AID1619 (SRMLSC, 2009).
Hit rate of the full screen: of about 220,000 compounds, about 830 (0.38%) were called active.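 The calls were made as follows: active = compound inhibiting the enzyme by more than half at any dose during confirmatory dose-response retesting; inconclusive = strong single-dose inhibitors picked by rank but not retested; inactive = the rest.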 Not all results are given here. Entries with a potency or affinity are not part of this list.

Molecular target: Leucine aminopeptidase (Plasmodium falciparum (isolate 3D7)) (UniProt Q8IL11)
Sequence (Q8IL11 whole entry, looked up): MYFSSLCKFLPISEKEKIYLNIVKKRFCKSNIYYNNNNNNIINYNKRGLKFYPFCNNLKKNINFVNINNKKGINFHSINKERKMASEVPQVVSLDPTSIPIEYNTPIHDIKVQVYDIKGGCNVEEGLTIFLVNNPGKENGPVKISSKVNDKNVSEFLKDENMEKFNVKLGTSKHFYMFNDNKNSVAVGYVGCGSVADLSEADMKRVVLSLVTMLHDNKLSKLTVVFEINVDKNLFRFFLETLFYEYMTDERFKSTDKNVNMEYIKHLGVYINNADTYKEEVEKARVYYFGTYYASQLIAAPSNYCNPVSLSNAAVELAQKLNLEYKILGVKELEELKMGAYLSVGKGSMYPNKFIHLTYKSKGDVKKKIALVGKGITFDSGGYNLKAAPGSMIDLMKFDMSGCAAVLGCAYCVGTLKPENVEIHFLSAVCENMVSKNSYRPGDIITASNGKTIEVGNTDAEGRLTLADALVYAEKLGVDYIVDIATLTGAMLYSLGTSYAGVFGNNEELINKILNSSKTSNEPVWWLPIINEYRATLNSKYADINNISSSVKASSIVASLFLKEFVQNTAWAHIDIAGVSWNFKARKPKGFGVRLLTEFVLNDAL
Assay: P. falciparum M17LAP inhibitors, primary screen, biochemical, fluorogenic H-Leu-NHMec substrate, 1536-well (AID 1619);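 also: plate controls were full reaction with DMSO carrier for no effect and no enzyme background for full effect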
Details: recombinant M17LAP, H-Leu-NHMec fluorogenic kinetic assay; at 30 µM; active compounds read high

inhibition, inactive:
Cc1nn(-c2ccccc2)c(N)c1C(O)(CSc1nccn1C)C(F)(F)F (stereo not given) -3.48%, CCC(CC)c1nnc(NC(=O)C2=NNC(=O)CC2)s1 -4.73%, COc1ccc(-c2cc(=O)n(-c3ccc([N+](=O)[O-])cc3)[nH]2)cc1 2.52%, Nn1cnc2sc3c(c2c1=O)CCC3 0.94%, CCC(=O)Nc1ccc2c(c1)C(=O)c1ccccc1C2=O -6.31%, COC(=O)N1[C@H](C)C=C[C@]1(Cc1ccccc1)C(=O)O 2.77%, COc1ccc(N2C(=O)/C(=C/c3ccc([N+](=O)[O-])cc3)C=C2c2ccccc2)cc1 -15.3%, CCOC(=O)c1ccc(Cl)c(NC(=O)c2ccc(-c3ccccc3)cc2)c1 -7.72%, COc1ccccc1Nc1nc(-c2c(C)nc3ncccn23)cs1 11.3%, COc1ccc(C2C(C#N)=C(N)OC3=C2C(=O)CC(C)(C)C3)cc1 (stereo not given) 7%, CCN=c1scc(C)n1/N=C/c1ccsc1 12.2%, CN=c1scc(C)n1/N=C/c1ccc(O)c(O)c1O 59%, CCCCN(CC)CCCNC(=O)c1cc2c(=O)n(C)c3ccccc3c2n1C -2.09%, O=C(O)CCN1C(=O)/C(=C\c2ccncc2)SC1=S 12.4%, COc1ccc(/C=C2/SC(=S)N(CCC(=O)O)C2=O)cc1 38.8%, C/C(=C1/SC(=S)N(CCC(=O)O)C1=O)c1ccc(O)cc1 52.2%, COc1ccc(C(=O)CCC(=O)O)cc1 2.45%, C=CCNC(=O)CCCc1ccccc1 11.4%, CC1CCCCN1C(=O)Cn1cnc2c1c(=O)n(C)c(=O)n2C (stereo not given) 0.19%, Cc1cc(-c2ccccc2)nc(Oc2cccc(C(F)(F)F)c2)c1S(C)(=O)=O -2.06%, COc1cccc(-n2nc3c(=S)[nH]nc(C)c3c2C)c1 -3.52%, O=C(O)COCC(=O)Nc1cc(C(F)(F)F)cc(C(F)(F)F)c1 -0.47%, COc1ccccc1NS(=O)(=O)c1ccc(NC(=O)c2ccncc2)cc1 -5.68%, Cc1ccccc1-c1cc(=O)c2c(O)cccc2o1 -7.05%, COc1ccc(-c2cc(=O)c3c(O)c(OC)c(O)cc3o2)cc1 -3.88%, COc1ccc(C2=NOC(C(=O)Nc3cc(C)on3)C2)cc1 (stereo not given) -16.7%, COc1ccccc1NC(=O)CSC1CC(=O)N(c2ccc3c(c2)OCO3)C1=O (stereo not given) 2.14%, COC(=O)c1ccc(N2C(=O)CC(SCC(=O)Nc3ccc(OC)cc3)C2=O)cc1 (stereo not given) -6.08%, COC(=O)[C@@]1(Cc2ccccc2)[C@H]2c3cc(C(=O)N4CCCC4)n(CCSCCO)c3C[C@H]2CN1C(=O)c1ccccc1 2.66%, CN(CCC#N)S(=O)(=O)c1ccc2[nH]cc(C(=O)NCCc3ccccc3)c(=O)c2c1 -16%, Cc1cc(Cl)ccc1C(=O)C1CCCN(C(=O)CCn2cnnn2)C1 (stereo not given) 5.92%, CCOc1ccccc1C1C(C#N)=C(N)Oc2n[nH]c(CC)c21 (stereo not given) 29.4%, CCCc1[nH]nc2c1C(c1ccccc1OCC)C(C#N)=C(N)O2 (stereo not given) 8.34%, CCOC(=O)N1CCC(N2C(=O)c3ccccc3C2Nc2ccc3c(c2)OCCO3)CC1 (stereo not given) -7.29%, CCn1c(-c2cc(-c3ccc(C)cc3)nc3ccccc23)n[nH]c1=S -3.9%, CCCCS(=O)(=O)N1CN(S(=O)(=O)CCCC)C2NC(=O)NC21 (stereo not given) 0.79%, CCCc1cc(=O)oc2c(C)c(OCc3nn[nH]n3)ccc12 -5.76%, CCCCc1cc(=O)oc2c(C)c(OCc3nn[nH]n3)ccc12 6.82%, O=C(NC1CCCCC1)c1ccccc1NC(=S)NC(=O)C1CC1 5.81%, S=C(Nc1ccccc1)Nc1ccccc1-n1cccc1 -5.63%, N#Cc1c(NC(=O)CSc2ncn(-c3ccccc3)n2)sc2c1CCCC2 9.47%, N#Cc1c(NC(=O)CSc2nc(N)cc(=O)[nH]2)sc2c1CCCCCC2 4.49%, Cc1nnc(SCC(=O)Nc2sc3c(c2C#N)CCCC3)[nH]c1=O 52.5%, Cc1csc(SCC(=O)Nc2sccc2C#N)n1 0.5%, Cn1cnnc1SCC(=O)Nc1sccc1C#N -7.3%, Cc1ccnc(SCC(=O)Nc2sc3c(c2C#N)CCCC3)n1 2.01%, Cn1cnnc1SCC(=O)Nc1sc2c(c1C#N)CCCCC2 11.7%, N#Cc1c(NC(=O)CSC2=NCCS2)sc2c1CCCC2 19.2%, O=C1CC(C(=O)NCc2ccccc2)C2(CCCC2)O1 (stereo not given) -0.86%, COc1ccc(C2C(C(=O)N3CCCCC3)c3ccccc3C(=O)N2C)cc1 (stereo not given) -0.86%, CCOC(=O)c1sc(NC(=O)CSc2nc(C)cc(C)c2C#N)c(C#N)c1C -17.4%, CCOC(=O)c1sc(NC(=O)CSc2nc(C)cc(C)n2)c(C#N)c1C -1.79%, Cc1ccc(OCC(=O)OC2CCS(=O)(=O)C2)cc1 (stereo not given) 1.23%, CN(C)c1ccc2c(=O)[nH][nH]c(=O)c2c1 5.67%, CN1C(=O)c2ccc(N3CCCC3)cc2C1=O 22.5%, O=C(Nc1ccc(Br)cc1Cl)NC1CC1 -4.66%, CC(CCc1ccccc1)NC(=O)c1cccs1 (stereo not given) -2.09%, Cc1ccc2c(CC(=O)N3CCN(S(=O)(=O)c4ccc5c(c4)OCCO5)CC3)coc2c1 -3.86%, Cc1ccccc1/C=N/NC(=O)Cn1nnc(N)n1 -9.27%, COc1ccc2sc(N(CCN(C)C)C(=O)/C=C/c3cccs3)nc2c1 1.07%, CC1=NN(C(=O)CSCc2ccccc2)C(O)(c2ccc(F)cc2)C1 (stereo not given) 6.76%, CCOC(=O)c1c(NC(=O)C2C3CCC(O3)C2C(=O)O)sc2c1CCCC2 (stereo not given) 14.3%, COC(=O)c1c(NC(=O)C2C3CCC(C3)C2C(=O)O)sc2c1CCCCC2 (stereo not given) 56.4%, CCOC(=O)c1c(NC(=O)C2CCCCC2C(=O)O)sc2c1CCCCC2 (stereo not given) 33.7%, COC(=O)c1c(NC(=O)C2CC2)sc2c1CCCC2 -6.73%
